The record followed here is PubChem BioAssay (NCI).

The panel holds about 83,000 compounds, 20% with a hit somewhere; the sample as a whole holds those more often.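 How to read the values: 0–100, growth inhibition (40 = 60% inhibited); 0, no net growth; -100 to 0, cell death (-40 = 40% of starting cells died; -100 = all dead).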 Calls of active or inactive are those of the source. How the source made its calls: active means growth percent below 10; inactive means the rest.

In the experiment the test system is HL-60(TB) leukemia. The experiment in a line: NCI-60 one-dose screen, 48 h (100 = growth as untreated, 0 = no growth, -100 = all killed). As to conditions: 10 µM unless noted.
Take `C1CCC(N2CN3c4nonc4N4CN(C5CCCCC5)CN5c6nonc6N(C2)C3C45)CC1` (centres undefined): the growth is 100% (inactive). The figure for `CCCCCCCCCCCCCCCCCCSC1=CC(=O)C(OC)=C(OC)C1=O` is 66.9% (inactive). `COc1ccc(/C=C/C(=O)Nc2cc(/C=C\c3cc(OC)c(OC)c(OC)c3)cc(OC)c2OC)cc1OC`: the growth was -38.1% (active). Then `NC1[C@H](c2c[nH]c3ccccc23)c2c([nH]c3ccccc23)[C@H]1c1c[nH]c2ccccc12` (some centres undefined), with 119% (inactive); and `O=[N+]([O-])c1ccc(N/N=C/c2cccc3ccccc23)nc1`, with 26.4% (inactive). `S=c1[nH]ccn1-c1c(Cl)cccc1Cl`: the growth was 93.5% (inactive). For the compound `Oc1c(CN2CCC(N3CCCCC3)CC2)cc(Cc2cc(CN3CCC(N4CCCCC4)CC3)c(O)c3ncccc23)c2cccnc12`, the growth was -6.31% (active). Then `CCCCCCCCCCCCCCCC[N+]1(C)CCOCC1`, with -59.5% (active); and `CCN(CC)CCSC(=O)C(O)(c1ccccc1)C1CCCC1` (centres undefined), with 94% (inactive); and `C=C1C(=O)O[C@H]2[C@H]1CC/C(COC(=O)NCCc1c[nH]c3ccccc13)=C\CC[C@@]1(C)O[C@@H]21`, with -46.2% (active). Regarding `Cc1ccc(/C=C(\C#N)C(=O)Nc2ncc(Cc3cc(Cl)ccc3Cl)s2)o1`, the growth is 22.5% (inactive). Turning to `CCCCCCCCCCCCCCCCCC(=O)Nc1ccc(O)cc1`, the growth is 5.77% (active). In the case of `COc1ccc(Oc2nc(NC3CCCC3)nc(Sc3ccc(OC)cc3)n2)cc1`, the growth is 48.3% (inactive). The figure for `C/C(=C(/c1ccc(O)cc1)c1ccc(Cl)cc1)c1ccccc1` is -20.7% (active).
